Drawing on PubChem BioAssay (NCI), this text covers growth inhibition for 9 molecules.

About 79,000 compounds went through this panel and 15% of them were active in at least one assay; those are over-represented in the sample as a whole. Values without a mark were called inactive. Calls of active or inactive are those of the source. Rule as the data show it: active = growth inhibition above about 70%; inactive = the rest.

Assay [1] in a line: NCI Yeast Anticancer Drug Screen. Data for the rad50 strain (AID 155).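 Also: 0% = growth of vehicle-only cultures of the same strain.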 Particulars: S. cerevisiae rad50 strain growth inhibition, stronger effect = higher value. The procedure, abridged:
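Growth of the mutant yeast was measured after compound exposure and referenced to vehicle-treated cultures.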

Assay [2] is described as follows: NCI Yeast Anticancer Drug Screen. Data for the mec2-1 strain (AID 157). Particulars: S. cerevisiae mec2-1 strain, stronger effect = higher value. The procedure, abridged: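 Vehicle-treated cultures served as reference for growth inhibition of compound-exposed mec2-1 yeast.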
A short description of assay [3]: NCI Yeast Anticancer Drug Screen. Data for the sgs1 mgt1 strain (AID 161).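 Also: 0% = growth of cultures given vehicle only.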 Particulars: S. cerevisiae sgs1 mgt1 strain, stronger effect = higher value. The procedure, abridged:
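Test agents were incubated with a DNA-repair-mutant yeast strain. Growth was then read and compared against vehicle-treated controls.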

A short description of assay [4]: NCI Yeast Anticancer Drug Screen. Data for the cln2 rad14 strain (AID 165).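 Also: 0% = growth equal to vehicle treated cultures.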 Particulars: S. cerevisiae cln2 rad14 strain, stronger effect = higher value. Put shortly: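 Each compound was tested on cln2 rad14 yeast. Inhibition of growth was calculated against vehicle-exposed controls.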
Assay [5] in a line: NCI Yeast Anticancer Drug Screen. Data for the bub3 strain (AID 167). Particulars: S. cerevisiae bub3 mutant strain, stronger effect = higher value. The procedure, abridged:
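Whole-cell yeast assay. The mutant strain was incubated with compounds, and growth inhibition was determined by comparison with vehicle-treated cells.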

Assay [6] is described as follows: NCI Yeast Anticancer Drug Screen. Data for the mlh1 rad18 strain (AID 175). Particulars: S. cerevisiae mlh1 rad18 strain growth inhibition, stronger effect = higher value. Put shortly:
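Vehicle-treated cultures served as the reference for growth inhibition in a yeast strain carrying DNA damage repair alterations exposed to each compound.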

The mark [7] stands for this setting: at 5.0 µM (retest, dose inferred, filed as 0.5).
Setting [8] is: at 50.0 µM (retest, dose inferred, filed as 5.0).

For the molecule `CCOC(=O)c1c(N)sc2c1CCCCC2`, the growth inhibition is -160% in assay [1] (setting [7]); -118% in assay [1] (setting [8]); 47% in assay [1] (at 50.0 µM); -51% in assay [2] (setting [7]); -25% in assay [2] (setting [8]); 45.4% in assay [2] (at 50.0 µM). In addition, the growth inhibition was -63% in assay [3] (setting [7]); 1% in assay [3] (setting [8]); 52% in assay [3] (at 50.0 µM); -53% in assay [4] (setting [7]); -52% in assay [4] (setting [8]); 27.6% in assay [4] (at 50.0 µM). For the same molecule, the growth inhibition in assay [5] (setting [7]) is -71%; in assay [5] (setting [8]), -42%; in assay [5] (at 50.0 µM), 50.4%; in assay [6] (setting [7]), -142%; in assay [6] (setting [8]), -88%; in assay [6] (at 50.0 µM), 61.1%.
Regarding `COc1cc(C(=O)C2OC2c2ccc(Cl)cc2)c([N+](=O)[O-])cc1OC` (configuration not stated), the growth inhibition was 25% in assay [1] (setting [7]); 51% in assay [1] (setting [8]); 54% in assay [1] (at 50.0 µM); 22% in assay [2] (setting [7]); 47% in assay [2] (setting [8]); 26.4% in assay [2] (at 50.0 µM). The growth inhibition in assay [3] (setting [7]) was 24%; in assay [3] (setting [8]), 61%; in assay [3] (at 50.0 µM) it was 54%; in assay [4] (setting [7]) it was 36%; in assay [4] (setting [8]), 57%; in assay [4] (at 50.0 µM), 58.5%. The growth inhibition in assay [5] (setting [7]) is 15%; in assay [5] (setting [8]), 51%; in assay [5] (at 50.0 µM), 36.8%; in assay [6] (setting [7]) it was 36%; in assay [6] (setting [8]) it was 85% (active); in assay [6] (at 50.0 µM) it was 64.2%.
With `CC(C)C1=CC23CCC4C(C)(C(=O)O)CCCC4(C)C2CC1CC3C#N` (configuration not stated), the growth inhibition in assay [1] (setting [7]) was 19%; in assay [1] (setting [8]), 56%; in assay [1] (at 50.0 µM), 98% (active); in assay [2] (setting [7]), 18%; in assay [2] (setting [8]), 34%; in assay [2] (at 50.0 µM) it was 98.5% (active). Further, the growth inhibition in assay [3] (setting [7]) was 12%; in assay [3] (setting [8]), 42%; in assay [3] (at 50.0 µM), 98.5% (active); in assay [4] (setting [7]), 3%; in assay [4] (setting [8]), 57%; in assay [4] (at 50.0 µM) it was 97.1% (active). Besides, the growth inhibition was -1% in assay [5] (setting [7]); 49% in assay [5] (setting [8]); 98.5% (active) in assay [5] (at 50.0 µM); 13% in assay [6] (setting [7]); 39% in assay [6] (setting [8]); 98.2% (active) in assay [6] (at 50.0 µM).
As for `O=C(c1ccccc1)C1Cc2ccccc2C1=O` (configuration not stated), the growth inhibition was 2% in assay [1] (setting [7]); 39% in assay [1] (setting [8]); 78.5% (active) in assay [1] (at 50.0 µM); -16% in assay [2] (setting [7]); 2% in assay [2] (setting [8]); 50.1% in assay [2] (at 50.0 µM). For the same molecule, the growth inhibition is 0% in assay [3] (setting [7]); 5% in assay [3] (setting [8]); 86.5% (active) in assay [3] (at 50.0 µM); 3% in assay [4] (setting [7]); 1% in assay [4] (setting [8]); 19.8% in assay [4] (at 50.0 µM). Besides, the growth inhibition in assay [5] (setting [7]) is 35%; in assay [5] (setting [8]), 13%; in assay [5] (at 50.0 µM), 4.4%; in assay [6] (setting [7]) it was 2%; in assay [6] (setting [8]), 11%; in assay [6] (at 50.0 µM), 84.2% (active).
With `N#CC(C(=O)C(=O)Nc1cccc(C(F)(F)F)c1)c1ccccc1` (configuration not stated), the growth inhibition in assay [1] (setting [7]) is -23%; in assay [1] (setting [8]), 90% (active); in assay [1] (at 50.0 µM) it was -23.1%; in assay [2] (setting [7]), -12%; in assay [2] (setting [8]), 76% (active); in assay [2] (at 50.0 µM), 10.2%. For the same molecule, the growth inhibition in assay [3] (setting [7]) was -19%; in assay [3] (setting [8]), 75% (active); in assay [3] (at 50.0 µM) it was 16.6%; in assay [4] (setting [7]), -9%; in assay [4] (setting [8]), 90% (active); in assay [4] (at 50.0 µM), -20.7%. Also, the growth inhibition in assay [5] (setting [7]) is -10%; in assay [5] (setting [8]), 94% (active); in assay [5] (at 50.0 µM), 6.55%; in assay [6] (setting [7]) it was 34%; in assay [6] (setting [8]), 83% (active); in assay [6] (at 50.0 µM) it was 12.7%.
On to `O=[N+]([O-])c1ccc2nc(-c3ccc(Cl)cc3)[nH]c2c1`, for which the growth inhibition in assay [1] (setting [7]) was 0%; in assay [1] (setting [8]) it was 91% (active); in assay [1] (at 50.0 µM), 71.5% (active); in assay [2] (setting [7]), -1%; in assay [2] (setting [8]), 89% (active); in assay [2] (at 50.0 µM), 72.8% (active). The growth inhibition is -2% in assay [3] (setting [7]); 89% (active) in assay [3] (setting [8]); 75.4% (active) in assay [3] (at 50.0 µM); -6% in assay [4] (setting [7]); 83% (active) in assay [4] (setting [8]); 72.6% (active) in assay [4] (at 50.0 µM). The growth inhibition in assay [5] (setting [7]) is 1%; in assay [5] (setting [8]), 95% (active); in assay [5] (at 50.0 µM) it was 81.9% (active); in assay [6] (setting [7]), -15%; in assay [6] (setting [8]), 94% (active); in assay [6] (at 50.0 µM), 78.8% (active).
For the molecule `Cc1cc(Cc2ccccc2)ccc1O`, the growth inhibition is 0% in assay [1] (setting [7]); 66% in assay [1] (setting [8]); 51.2% in assay [1] (at 50.0 µM); -6% in assay [2] (setting [7]); 39% in assay [2] (setting [8]); 96.4% (active) in assay [2] (at 50.0 µM). Further, the growth inhibition in assay [3] (setting [7]) was -1%; in assay [3] (setting [8]) it was 50%; in assay [3] (at 50.0 µM) it was 55.8%; in assay [4] (setting [7]), -5%; in assay [4] (setting [8]) it was 15%; in assay [4] (at 50.0 µM), 57.5%. The growth inhibition in assay [5] (setting [7]) was -11%; in assay [5] (setting [8]), 47%; in assay [5] (at 50.0 µM), 81% (active); in assay [6] (setting [7]) it was 8%; in assay [6] (setting [8]), 60%; in assay [6] (at 50.0 µM), 41%.
On to `COC(=O)NC1CCCCCCCCCCC1I` (configuration not stated), for which the growth inhibition in assay [1] (setting [7]) was -4%; in assay [1] (setting [8]), 97% (active); in assay [1] (at 50.0 µM) it was 98.5% (active); in assay [2] (setting [7]), 14%; in assay [2] (setting [8]), 99% (active); in assay [2] (at 50.0 µM), 82.3% (active). Moreover, the growth inhibition was -5% in assay [3] (setting [7]); 99% (active) in assay [3] (setting [8]); 17.1% in assay [3] (at 50.0 µM); 19% in assay [4] (setting [7]); 99% (active) in assay [4] (setting [8]); -2.05% in assay [4] (at 50.0 µM). Also, the growth inhibition is -5% in assay [5] (setting [7]); 99% (active) in assay [5] (setting [8]); 3.35% in assay [5] (at 50.0 µM); 5% in assay [6] (setting [7]); 98% (active) in assay [6] (setting [8]); 99% (active) in assay [6] (at 50.0 µM).
On to `C[N+](C)(C)CCN(Cc1cccs1)c1ccccn1`, for which the growth inhibition in assay [1] (setting [7]) is -2%; in assay [1] (setting [8]), -9%; in assay [1] (at 50.0 µM), 20.2%; in assay [2] (setting [7]) it was 8%; in assay [2] (setting [8]), -16%; in assay [2] (at 50.0 µM), 29.9%. Further, the growth inhibition in assay [3] (setting [7]) was 2%; in assay [3] (setting [8]), -20%; in assay [3] (at 50.0 µM) it was -37.8%; in assay [4] (setting [7]), -27%; in assay [4] (setting [8]), -111%; in assay [4] (at 50.0 µM) it was 72.2% (active). Also, the growth inhibition in assay [5] (setting [7]) was -4%; in assay [5] (setting [8]) it was -10%; in assay [5] (at 50.0 µM), -4.2%; in assay [6] (setting [7]), -3%; in assay [6] (setting [8]), -13%; in assay [6] (at 50.0 µM), -2.15%.
